{
  "source": "PubChem BioAssay AID489025",
  "about": "(Southern Research Specialized Biocontainment Screening …, 2010)",
  "note": "Screen size: about 2,300 compounds; about 790 (34%) were called active. No rule for the calls is given here. Some of the results follow. Results with a measured potency or affinity are listed apart.",
  "data": [
    {"test": "THP-1 cell cytotoxicity, dose response, cytotoxicity control for non-replicating M. tuberculosis project (AID 489025)", "details": "THP-1 cell viability; series mostly up to 40 µM", "values": [
      {"smiles": "O=C(COC(=O)CCc1c[nH]c2ccccc12)Nc1ccc([N+](=O)[O-])cc1", "outcome": "inactive"},
      {"smiles": "CC1N(C)c2cccc3cccc(c23)N1C", "outcome": "inactive"},
      {"smiles": "COC(=O)c1cccc(COC(=O)c2cc3ccccc3oc2=O)c1", "outcome": "inactive"},
      {"smiles": "Cc1cc(Cl)ccc1NNC(=O)c1c(C)noc1C", "outcome": "inactive"},
      {"smiles": "O=C(NN=C1C2CC3CC1CC(Cl)(C3)C2)c1cccs1", "outcome": "inactive"},
      {"smiles": "O=C(N/N=C/C=C/c1ccccc1[N+](=O)[O-])c1ccncc1", "outcome": "inactive"},
      {"smiles": "O=C(NNc1nc2ccccc2s1)Nc1ccc(F)cc1", "outcome": "inactive"},
      {"smiles": "O=[N+]([O-])c1cc(N=Nc2ccc3ccccc3c2)ccc1O", "outcome": "inactive"},
      {"smiles": "O=C(COc1ccccc1)NNc1nc2ccccc2s1", "outcome": "inactive"},
      {"smiles": "Clc1cccc(/C=N\\Nc2nccs2)c1", "outcome": "inactive"},
      {"smiles": "Cc1cccc(N2CCN(Cc3ccc([N+](=O)[O-])o3)CC2)c1C", "outcome": "inactive"},
      {"smiles": "CCCCOC(=O)c1ccc(NC(=O)c2nn(C)cc2Br)cc1", "outcome": "inactive"},
      {"smiles": "O=C(N/N=C/c1ccc[nH]1)c1ccncc1", "outcome": "inactive"},
      {"smiles": "O=C1NCC(O)=C1C=Nc1ccccc1O", "outcome": "inactive"},
      {"smiles": "Cc1[nH]nc2c1C(c1ccc(-c3ccc(Cl)cc3)o1)C(C#N)=C(N)O2", "note": "(stereo not given)", "outcome": "inactive"},
      {"smiles": "Cc1ccc(NCCC(=O)c2cccs2)cc1Cl", "outcome": "inactive"},
      {"smiles": "CC1(C)CC(=O)C=C(Nc2ccccc2N)C1", "outcome": "inactive"},
      {"smiles": "Nc1ccccc1Nc1ccccc1", "outcome": "inactive"},
      {"smiles": "CSCCOC(=O)COc1ccc(/C=N/NC(=O)c2c(Cl)cnn2C)cc1", "outcome": "inactive"},
      {"smiles": "CCOC(=O)CC(NS(=O)(=O)Cc1ccccc1)c1ccc(C)cc1", "note": "(stereo not given)", "outcome": "inactive"},
      {"smiles": "CCCCC1CCC(C(=O)Nc2ccc(S(=O)(=O)Nc3nccs3)cc2)CC1", "note": "(stereo not given)", "outcome": "inactive"},
      {"smiles": "COC(=O)COc1ccc(S(=O)(=O)N2CCCCCC2)cc1", "outcome": "inactive"},
      {"smiles": "CC1(C)Oc2ccc(NC(=O)C3COc4ccccc4O3)cc2O1", "note": "(stereo not given)", "outcome": "inactive"},
      {"smiles": "CC(C)(C)NC(=O)c1ccc(NC(=O)c2ccccc2-c2ccccc2C(=O)O)cc1", "outcome": "inactive"},
      {"smiles": "CCc1nnc(NC(=O)c2cc3ccccc3oc2=O)s1", "outcome": "inactive"},
      {"smiles": "COC(=O)COc1ccc2c(=O)c(-c3ccccc3OC)coc2c1", "outcome": "inactive"},
      {"smiles": "O=C(COC(=O)c1cc2ccccc2oc1=O)Nc1ccc(F)cc1F", "outcome": "inactive"},
      {"smiles": "O=C(CCSc1ccc(Cl)cc1)NC1CCCC1", "outcome": "inactive"},
      {"smiles": "CCc1ccc(NC(=O)COc2ccc3c(c2)OCO3)cc1", "outcome": "inactive"},
      {"smiles": "COc1ccc(C(=O)COC(=O)CCC(=O)c2cccs2)cc1", "outcome": "inactive"},
      {"smiles": "Cc1nc(C(=O)Nc2ccccc2)sc1C(=O)Nc1ccccc1", "outcome": "inactive"},
      {"smiles": "CC1=CC2=NC(=O)/C(=C\\c3ccc(OC(=O)c4ccco4)cc3)C(=N)N2O1", "outcome": "inactive"},
      {"smiles": "CCOC(=O)c1ccc(COC(=O)c2cc3ccccc3oc2=O)o1", "outcome": "inactive"},
      {"smiles": "COc1cccc(OCC(=O)NNC(=O)C(=O)Nc2cccc(C)c2)c1", "outcome": "inactive"},
      {"smiles": "Cc1cccc(OCC(=O)NNC(=O)c2cc3ccccc3oc2=O)c1", "outcome": "inactive"},
      {"smiles": "O=c1oc(-c2ccccc2[N+](=O)[O-])nc2ccccc12", "outcome": "inactive"},
      {"smiles": "O=C(NC1=NCCS1)c1ccc(-c2ccc(Cl)cc2)o1", "outcome": "inactive"},
      {"smiles": "NC(=O)c1ccc(-c2ccc(Br)cc2)o1", "outcome": "inactive"},
      {"smiles": "CCOc1ccc(C(=O)Nc2ccc(N3CCN(C)CC3)cc2)cc1Br", "outcome": "inactive"},
      {"smiles": "O=C(NNC(=O)c1ccccc1F)c1ccc(-c2ccc(Cl)cc2)o1", "outcome": "inactive"},
      {"smiles": "CC(=O)N1CCN(c2cc3c(cc2F)c(=O)c(C(=O)O)cn3C2CC2)CC1", "outcome": "inactive"},
      {"smiles": "CCCCn1c(O)c(/C=C2/C=CC=N2)c(=O)[nH]c1=O", "outcome": "inactive"},
      {"smiles": "COC(=O)C(O)(c1ccc(NC(=S)NC(=O)c2ccccc2)cc1)C(F)(F)F", "note": "(stereo not given)", "outcome": "inactive"},
      {"smiles": "CCOC(=O)CCSc1n[nH]c(=S)s1", "outcome": "inactive"},
      {"smiles": "COC(=O)CN(C#N)c1nc(N(C)C)nc(N(C)C)n1", "outcome": "inactive"},
      {"smiles": "Cc1ccc2nc3c(c(N)c2c1)CCN3c1ccccc1", "outcome": "inactive"},
      {"smiles": "O=C(c1cc([N+](=O)[O-])cc([N+](=O)[O-])c1)N(Cc1nnc(-c2ccccc2Cl)o1)C1CC1", "outcome": "inactive"},
      {"smiles": "O=C(COc1ccc2ccccc2c1)N/N=C/c1ccccn1", "outcome": "inactive"},
      {"smiles": "COc1ccc(C(=O)Nc2ccccc2C(=O)N/N=C/c2ccco2)cc1", "outcome": "inactive"},
      {"smiles": "CCn1cc(/C=N\\NC(=O)c2ccc(F)cc2)cn1", "outcome": "inactive"},
      {"smiles": "O=C(COc1ccccc1)Nc1ccc(F)cc1", "outcome": "inactive"},
      {"smiles": "COc1ccc(C2=NC(=O)/C(=C\\c3cc(OC)c(OC)c(OC)c3)O2)cc1", "outcome": "inactive"},
      {"smiles": "CSc1nnc(Cc2ccc3c(c2)OCO3)o1", "outcome": "inactive"},
      {"smiles": "Oc1ccccc1-c1nnc(COc2ccccc2)o1", "outcome": "inactive"},
      {"smiles": "Cc1ccc(-c2nnc(-c3ccccc3)o2)cc1", "outcome": "inactive"},
      {"smiles": "Cc1cc(C)cc(NC(=O)CCc2ccc(C)o2)c1", "outcome": "inactive"},
      {"smiles": "Cn1c(=O)c(Oc2ccc(F)cc2)c(O)c2ccccc21", "outcome": "inactive"},
      {"smiles": "Nc1nnc(SCCCC(=O)c2ccc(Br)cc2)s1", "outcome": "inactive"},
      {"smiles": "CC(C)(C)c1cc(CN2CCC(O)CC2)cc(C(C)(C)C)c1O", "outcome": "inactive"},
      {"smiles": "Cc1cc(C(=O)NNc2cc(Cl)ccc2Cl)no1", "outcome": "inactive"}
    ]}
  ]
}
